A selection: hits, their analogues and other compounds. The true share with any hit is near 4.3%.
GLP-1R inv ag: GLP-1 receptor (human) inverse agonism; HEK293 GLP-1R CRE-luciferase, luminescence, 24 h; GLP-1R form is constitutively active; P43220; Potency, µM (series often up to 38.3 µM), for inactives: top-dose activity change, negative = inhibition, hits mostly inhibitors; actives 1.6% (n = 410,000); note: potency is the fitted concentration of half-maximal effect; % is set by controls: 0 for no effect and ±100 for the full control effect; nearly all actives have a fitted effect of over 55% in size
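HEK293 cells stably co-expressing constitutively active GLP-1R and a cAMP-responsive luciferase reporter were seeded in DMEM with 10% Nu serum, given compounds after 12 h, and incubated 24 h at 37 deg C. Luminescence was then read.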
DRD3 antagonist: antagonists of human D3 dopamine receptor. P35462. D3R cells, DiscoveRx beta-arrestin luminescence, antagonist mode; hits give low values. max response, negative = inhibition, %. actives 2.5% (n = 360,000); in the data active = max response below about -50%; inconclusive = no clear call, values can overlap the other calls; note: % is set by controls: 0 for no effect and ±100 for the full control effect
Target sequence (P35462 whole entry, looked up): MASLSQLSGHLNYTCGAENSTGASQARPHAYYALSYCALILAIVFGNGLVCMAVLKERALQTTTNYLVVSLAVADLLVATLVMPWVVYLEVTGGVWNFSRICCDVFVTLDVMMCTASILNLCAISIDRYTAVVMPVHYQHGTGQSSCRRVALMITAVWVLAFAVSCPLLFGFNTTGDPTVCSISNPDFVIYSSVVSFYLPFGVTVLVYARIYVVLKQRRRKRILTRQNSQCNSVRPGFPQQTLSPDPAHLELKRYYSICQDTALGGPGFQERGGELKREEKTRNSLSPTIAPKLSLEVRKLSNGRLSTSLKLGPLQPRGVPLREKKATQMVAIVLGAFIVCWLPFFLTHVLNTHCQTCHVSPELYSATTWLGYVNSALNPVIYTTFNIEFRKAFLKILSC
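Cells expressing the human receptor were seeded at 1500 cells/well, incubated overnight at 37 degrees C in 5% CO2, then exposed to library compounds with dopamine controls for 90 minutes at 37 degrees C before luminescent detection.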
GLP-1R agonist: agonists of human GLP-1 receptor; P43220; Potency, µM (series often up to 45.6 µM), without a hit: at the top dose activation, usual class: activators; HEK293 GLP-1R CRE-luciferase, luminescence, 4-6 h; cells express a hypersensitive GLP-1R form; actives 0.007% (n = 380,000); note: potency is the fitted concentration of half-maximal effect; % of control where 0% means no effect
DRD3 agonist: activates the human D3 dopamine receptor; D3R DiscoveRx beta-arrestin cells, luminescence, 90 min; max activation, %; actives 0.58% (n = 410,000); AID 652048; in the data active = max activation above about 30%; note: 0% is about no effect
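Cells at 1500/well, incubated overnight, then treated with pinned compounds (dopamine as control) for 90 min at 37 degrees C. DiscoveRx reagent added for 30 - 60 minutes at room temperature; luminescence read.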
Starred values were filed as active, the others as inactive; ? = inconclusive; · = no result shown; ! = repeats disagree. Unless noted, calls come from the whole dose curve; as a rule, active = well fitted curve in the direction sought with a large enough effect; inconclusive = small, poorly fitted or top-dose-only effect, or another doubt; inactive = no such curve, though single readings can be large; an effect the other way counts as inactive or inconclusive.

SMILES	GLP-1R inv ag	DRD3 antagonist	GLP-1R agonist	DRD3 agonist
CC(=O)c1ccc(OCC(O)CN2CC(C)OC(C)C2)cc1 (configuration not stated)	-11.6%	-55.0*	11.9%	-2.2
COc1cccc(NC(=O)c2ccc(CNS(=O)(=O)c3ccc4c(c3)C(C)(C)C(=O)N4C)cc2)c1	?	·	·	10.5
O=S(=O)(c1ccc(F)cc1)N1CCC(Oc2cccc(C(F)(F)F)c2)CC1	?	·	·	2.3
CCOc1ccc(CCNC(=O)COC(=O)c2ccncc2)cc1OCC	38.6%	-16.5	2.0%	-2.4
Cc1nn(-c2ccc(N3CCCCC3)nn2)c(C)c1CCC(=O)NCc1ccccc1	12.4%	·	·	-0.8
CCCN1C2CCCC1CC(NC(=O)c1ccc(C(C)(C)C)cc1)C2 (configuration not stated)	-9.6%	-18.7	-1.4%	-9.2
OCC1(Cc2ccccc2)CCN(Cc2ccc(-c3ccco3)cc2)CC1	?	-84.7*	-6.9%	-30.8
OCCCc1nc2ccccc2n1CCc1ccccc1	0.0%	5.9	6.3%	-2.0
CC1CN(CCOc2cccc(Oc3ccccc3)c2)CC(C)O1 (configuration not stated)	?	-23.0	11.9%	-22.6
Cc1ccsc1/C=C/C1=NCCCN1C	1.4%	-52.1*!	2.1%	-44.6
Cc1ccc2c(c1)nnn2C1CCN(CC(=O)N2c3ccccc3CC2C)CC1 (configuration not stated)	0.0%	-70.2*	-7.2%	-8.8
O=C(Cn1nc2c(cc1=O)CCCC2)NCc1ccccc1Cl	5.8%	·	·	-3.5
CC(C)c1ccccc1OCCCCN1CCCCC1	?	-103.4*	-4.5%	-21.7
CCCCCc1cc(=O)oc2c(C(CCN3CCCC3)c3cc(OC)c(OC)c(OC)c3)c(OC)cc(OC)c12 (configuration not stated)	?	-50.8*	11.0%	-44.1
CCOC(=O)C1=NOC2(C1)C(=O)Nc1ccc(OC(F)(F)F)cc12 (configuration not stated)	17.8%	-87.2*	-0.8%	-1.6
Cc1nnc(NC(=O)CSc2ncnc3c2cnn3-c2ccccc2C)s1	14.1%	-62.7*	-0.1%	6.5
COc1ccc(C(CNC(=O)C(CCSC)NC(=O)c2ccccc2Cl)N2CCCCC2)cc1 (configuration not stated)	-8.2%	-59.1*	0.0%	-22.6
O=S1(=O)CC(N2CC=CC2)CN1Cc1cn(Cc2ccc(F)cc2)nn1 (configuration not stated)	8.8%	-52.3*	3.5%	-3.4
CCCCC(F)(F)[C@@]1(O)CC[C@H]2[C@H](CC(=O)[C@@H]2CCCCCCC(=O)O)O1	·	·	12.9%	·
Cc1ccc(C)c(NC(=S)N/N=C2\CCc3ccccc32)c1	?	-28.0	-1.5%	-1.1
Cc1ccc(NCc2ccccc2OCc2ccccc2F)cc1	?	-10.8	-2.9%	3.3
Cc1c(N=Cc2ccncc2)c(=O)n(-c2ccccc2)n1C	6.1%	1.6	-0.6%	0.6
CC1CCN(S(=O)(=O)c2ccc3c(c2)C(Cl)(Cl)C(=O)N3)CC1	10.5%	-70.4*	-0.9%	-6.1
COc1ccc([C@H]2[C@@H]3C=CCC[C@@]3(C)C(=O)N2Cc2ccccc2)cc1Cl	?	-54.9*	10.5%	-20.8
Cc1cc(C)nc(SCC(=O)N2CCOCC2)n1	5.7%	-53.5*	0.7%	14.6
SMILES	GLP-1R inv ag	DRD3 antagonist	GLP-1R agonist	DRD3 agonist
CC(C)Cn1c(CNC(=O)c2ccccc2)nc2ccccc21	14.1µM*	-55.6*	2.9%	10.8
O=C(c1ccccc1)c1cccn1CC(=O)N1CCc2ccccc2C1	-21.9%	-54.0*	0.3%	-14.2
O=C(Cc1ccc(Cl)cc1)c1c[nH]c(C(=O)NCc2cccnc2)c1	2.82µM*	-2.0	-7.5%	-0.3
CCN(CC)c1ccc(/C=N/Nc2nc(C)cc(C)n2)cc1	11.2µM*	-6.6	9.6%	-2.5
C=CCc1cc(OC)ccc1OCCOCCN1CCc2ccccc2C1	10µM*	-87.5*	18.1%	-23.6
Cc1cc(C)n2cc(CSc3ccc(Cl)cc3)nc2n1	13.2%	0.8	22.9%	0.6
CC1CCCC(C)N1S(=O)(=O)c1ccc(Cl)cc1 (configuration not stated)	?	16.0	-2.0%	1.0
COc1cccc(-n2nc(C#N)c(Cl)cc2=O)c1	?	-87.0*	-8.3%	-14.1
CC(C)Oc1cccc(C(=O)Nc2ccc3oc(-c4cccc(Cl)c4)nc3c2)c1	-25.1%	·	·	9.2
COc1cccc(/C=C2\SC(=S)N(CCC(=O)NCCc3ccc(O)cc3)C2=O)c1	3.98µM*	-12.1	-2.9%	2.6
CCOC(=O)c1cc(-c2ccccc2)n(-c2cccc(C(=O)Nc3cccc(SC)c3)c2)c1C	3.55µM*	·	·	0.0
Cc1ccc(C(C)C)c(OCCCN(C)Cc2ccccc2)c1	?	-61.4*	-2.1%	-14.2
COC(=O)c1sccc1S(=O)(=O)N(CC(=O)NCc1ccccc1)c1ccccc1	7.6%	·	·	0.2
NNc1nc(-c2ccccc2)cc(-c2ccccc2)n1	-12.8%	1.1	-1.3%	-6.1
Cc1ccc(NC(=O)N2CC3CCCN3c3ccccc32)cc1Cl (configuration not stated)	-22.3%	·	·	-2.0
Cc1ccc2c(c1)C(O)(c1c(C)[nH]c3ccccc13)C(=O)N2 (configuration not stated)	3.16µM*	-0.4	-8.2%	4.3
CCCCCCCCCCCCCCCCn1cc[n+](CC(C)=O)c1	4.47µM*	-24.3	-1.0%	2.9
Cc1cc(O)c(-c2cc(C(=O)Nc3ccc(S(=O)(=O)N4CCOCC4)cc3)[nH]n2)cc1C	-25.9%	11.8	-18.5%	-26.5
Cc1ccc(C)c(N2CCN(S(=O)(=O)c3ccc4c(c3)NC(=O)CS4)CC2)c1	?	-6.4	1.5%	3.7
O=C(c1cc(-c2ccccc2Cl)nc2ccccc12)N1CCC1	7.2%	0.4	3.3%	-3.1
COc1ccc(CN2C(=O)C(C)Nc3ncnc(N4CCOCC4)c32)cc1 (configuration not stated)	?	-1.0	15.2%	-4.8
CCc1nc2ccccc2n1CCCCOc1ccc(C)cc1	10µM*	·	·	1.4
CN1CCCN=C1/C=C\c1cccs1	·	·	-0.4%	·
CC(C)N(Cc1nc(-c2ccccc2)no1)C(=O)C(Cl)(Cl)Cl	11.2µM*	-5.0	10.6%	-0.3
CCOc1cccc(CNCCNC(=O)c2nonc2N)c1	-19.3%	-50.4*	-5.1%	-10.8
Cc1nc([N+](=O)[O-])c(Sc2nc3ccccc3[nH]2)n1Cc1ccccc1	?	-5.0	-10.7%	-4.5

High-throughput results from PubChem.
